For two compounds, Potency results are on record in PubChem BioAssay AID624094 (National Center for Advancing Translational Sciences (NCATS), 2012).

Results filed as inconclusive are left out. The source made the active and inactive calls. The call rests on the fitted dose curve; in most records, active means well fitted inhibition curve with a large enough effect; inconclusive means small, poorly fitted or top-dose-only effect; inactive means flat fitted curve, though single readings scatter.

This assay has as its target Dual specificity protein kinase CLK4 (Homo sapiens) (UniProt Q9HAZ1). As to the kind of experiment: Confirmation Assay for Inhibitors of Clk4 (Kinase-Glo Assay): KU probe. The conditions noted are these: recombinant Clk4, Kinase-Glo ATP luminescence. On the procedure:
NIH Molecular Libraries Probe Production Centers Network [MLPCN] NIH Chemical Genomics Center [NCGC] MLPCN Grant: 1R03MH084827-01 Assay Submitter (PI): Tom Misteli NCGC Assay Overview: Clk4 (Invitrogen, cat# PV3839) was assayed using ATP and the RS repeat peptide (AnaSpec cat # 61722) as substrates. Following the Clk4 reaction, the remaining ATP levels were detected using Promega Kinase-Glo technology wherein the remaining ATP from the kinase reaction is detected using Ultra-Glo luciferase and D-luciferin which generates a bioluminescence signal from the ATP.
NCGC Assay Protocol Summary: Two uL/well of substrate-buffer solution (100 uM RS peptide, 1 uM ATP, 25 mM Tris pH7.5, 10 mM MgCl2, 0.5 mM EGTA, 2.5 mM DTT, 0.01% Triton X-100 final concentration) was dispensed into 1536-well, assay plates (Greiner, solid white medium-binding plates) with Aurora Discovery BioRAPTR Flying Reagent Dispenser (FRD; Beckton-Dickenson). Using a Kalypsys pin tool equipped with a 1536-pin tool, 23 nL of compound solution was transferred to the assay plate. […] Luminescence was detected with the ViewLux plate reader (Perkin Elmer, Waltham, MA) after 5 min incubation using a 5 second exposure time and 2x binning.
For orientation: In Kinase-Glo more light means more ATP remaining.

Dual specificity protein kinase CLK4 (Homo sapiens), sequence (Q9HAZ1 whole entry, looked up): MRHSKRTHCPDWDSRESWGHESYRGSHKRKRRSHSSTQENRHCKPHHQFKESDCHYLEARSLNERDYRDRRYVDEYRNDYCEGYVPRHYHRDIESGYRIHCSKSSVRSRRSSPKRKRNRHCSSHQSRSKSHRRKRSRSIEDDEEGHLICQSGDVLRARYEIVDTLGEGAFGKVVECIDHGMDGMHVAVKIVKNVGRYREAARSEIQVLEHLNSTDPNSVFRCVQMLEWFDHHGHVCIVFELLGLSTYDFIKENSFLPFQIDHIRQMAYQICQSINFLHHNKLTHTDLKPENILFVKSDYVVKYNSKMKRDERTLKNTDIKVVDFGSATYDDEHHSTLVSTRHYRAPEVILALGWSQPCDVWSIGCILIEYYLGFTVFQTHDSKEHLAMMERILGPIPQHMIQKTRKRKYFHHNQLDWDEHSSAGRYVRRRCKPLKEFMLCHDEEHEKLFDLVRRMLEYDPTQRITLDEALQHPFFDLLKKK

For `Clc1ccc(CNc2ccnc(-c3ccc4c(c3)OCO4)n2)cn1`, the Potency is 29.2 µM (active).

With `Cc1cc(CNc2ccnc(-c3ccc4c(c3)OCO4)n2)cnc1F`, the Potency was 9.23 µM (active).
